Experiments:
Test in all cases: DAPPL (digital affinity profiling via proximity ligation, sequencing); 10 mM Tris-HCl pH 7.5, 50 mM NaCl, 1 mM DTT, 4% glycerol, room temperature, 30 min; GST-TFs on glutathione beads, 16-mer random dsDNA library, 0.1% formaldehyde crosslink after washing; high values mean tight binding
FLI1 = target: T1, FLI1 (Homo sapiens, UniProt Q01543 1-452); conditions: protein: recombinant; tags: N-terminal GST; dsDNA, one strand shown
T1 sequence: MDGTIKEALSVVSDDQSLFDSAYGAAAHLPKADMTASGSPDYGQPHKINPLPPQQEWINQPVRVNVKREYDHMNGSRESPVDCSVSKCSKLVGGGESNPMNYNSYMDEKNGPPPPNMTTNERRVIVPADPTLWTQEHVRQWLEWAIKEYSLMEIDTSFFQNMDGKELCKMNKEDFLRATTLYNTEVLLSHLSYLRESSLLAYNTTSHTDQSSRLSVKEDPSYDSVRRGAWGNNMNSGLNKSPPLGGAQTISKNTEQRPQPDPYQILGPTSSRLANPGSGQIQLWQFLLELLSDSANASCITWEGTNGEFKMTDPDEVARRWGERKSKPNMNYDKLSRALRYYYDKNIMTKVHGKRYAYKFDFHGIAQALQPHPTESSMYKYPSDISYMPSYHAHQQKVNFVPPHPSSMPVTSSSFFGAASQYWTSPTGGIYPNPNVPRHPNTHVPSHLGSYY
In short: (§1)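 Binding signal is defined as a hexamer's read frequency for one factor over its frequency for the tag-only sample. To obtain reads, GST-fused human transcription factors were expressed in yeast, captured on glutathione beads, barcoded with DNA and pooled with that sample. Pools met 200 nmole of a 16-mer random double-stranded DNA library in Tris/NaCl/DTT/glycerol buffer for 30 min at room temperature before washing, 0.1% formaldehyde crosslinking, proximity ligation (BsaI/T4 ligase, 1 h, 37 °C), PCR and Illumina NextSeq500 sequencing.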

ELK1 = target: T2, ELK1 (Homo sapiens, UniProt P19419 1-428); conditions: protein: recombinant; tags: N-terminal GST; dsDNA, one strand shown
T2 sequence: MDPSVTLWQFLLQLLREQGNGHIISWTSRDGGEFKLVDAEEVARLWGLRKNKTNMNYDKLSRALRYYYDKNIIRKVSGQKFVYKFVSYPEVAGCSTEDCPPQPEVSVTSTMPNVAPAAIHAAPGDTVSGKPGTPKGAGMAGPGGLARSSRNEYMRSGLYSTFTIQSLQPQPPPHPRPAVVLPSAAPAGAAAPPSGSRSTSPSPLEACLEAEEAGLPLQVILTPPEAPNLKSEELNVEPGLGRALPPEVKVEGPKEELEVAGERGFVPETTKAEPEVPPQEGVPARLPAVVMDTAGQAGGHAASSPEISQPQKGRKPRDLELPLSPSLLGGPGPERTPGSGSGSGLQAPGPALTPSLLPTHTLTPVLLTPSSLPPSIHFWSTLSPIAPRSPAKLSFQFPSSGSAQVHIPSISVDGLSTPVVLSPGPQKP
In short: as §1

GABPA = target: T3, GABPA (Homo sapiens, UniProt Q06546 1-454); conditions: protein: recombinant; tags: N-terminal GST; dsDNA, one strand shown
T3 sequence: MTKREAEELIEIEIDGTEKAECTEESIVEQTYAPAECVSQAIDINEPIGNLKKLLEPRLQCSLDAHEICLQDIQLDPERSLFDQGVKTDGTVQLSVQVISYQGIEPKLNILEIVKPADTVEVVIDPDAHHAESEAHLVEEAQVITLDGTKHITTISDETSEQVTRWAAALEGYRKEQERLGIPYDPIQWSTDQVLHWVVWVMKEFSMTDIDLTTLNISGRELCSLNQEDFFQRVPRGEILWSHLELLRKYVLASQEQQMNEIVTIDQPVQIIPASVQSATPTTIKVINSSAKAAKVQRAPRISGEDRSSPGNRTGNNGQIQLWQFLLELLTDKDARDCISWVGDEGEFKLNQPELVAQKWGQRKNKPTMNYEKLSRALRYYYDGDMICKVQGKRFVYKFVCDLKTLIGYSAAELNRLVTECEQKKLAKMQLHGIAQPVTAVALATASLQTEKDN
In short: as §1

ERG = target: T4, ERG (Homo sapiens, UniProt P11308 1-479); conditions: protein: recombinant; tags: N-terminal GST; dsDNA, one strand shown
T4 sequence: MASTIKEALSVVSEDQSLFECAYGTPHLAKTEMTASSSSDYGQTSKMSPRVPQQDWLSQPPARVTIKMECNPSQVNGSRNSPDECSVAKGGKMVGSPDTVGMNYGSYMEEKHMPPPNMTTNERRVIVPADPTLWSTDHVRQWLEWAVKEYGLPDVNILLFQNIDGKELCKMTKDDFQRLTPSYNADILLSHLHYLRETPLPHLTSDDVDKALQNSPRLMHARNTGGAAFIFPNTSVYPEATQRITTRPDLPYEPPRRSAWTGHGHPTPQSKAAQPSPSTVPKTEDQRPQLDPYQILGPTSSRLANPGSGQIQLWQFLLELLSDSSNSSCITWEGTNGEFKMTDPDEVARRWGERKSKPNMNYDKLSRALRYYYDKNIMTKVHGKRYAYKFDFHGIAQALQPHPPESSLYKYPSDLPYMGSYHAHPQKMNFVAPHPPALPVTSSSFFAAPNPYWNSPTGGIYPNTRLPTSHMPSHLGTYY
In short: as §1

ELF1 = ELF1 (Homo sapiens, UniProt P32519 1-619); conditions: protein: recombinant; tags: N-terminal GST; dsDNA, one strand shown
In short: as §1

EHF = target: T5, EHF (Homo sapiens, UniProt Q9NZC4 1-300); conditions: protein: recombinant; tags: N-terminal GST; dsDNA, one strand shown
T5 sequence: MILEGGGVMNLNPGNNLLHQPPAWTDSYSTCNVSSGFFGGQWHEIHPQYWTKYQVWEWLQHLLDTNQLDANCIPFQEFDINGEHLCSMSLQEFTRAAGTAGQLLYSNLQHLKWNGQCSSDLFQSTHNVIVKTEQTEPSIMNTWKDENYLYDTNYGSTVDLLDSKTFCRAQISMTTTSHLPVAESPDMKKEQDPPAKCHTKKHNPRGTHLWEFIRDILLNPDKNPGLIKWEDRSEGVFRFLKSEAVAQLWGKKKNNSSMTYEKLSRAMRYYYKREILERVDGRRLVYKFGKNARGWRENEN
In short: as §1

SPI1 = SPI1 (Homo sapiens, UniProt P17947 1-270); conditions: protein: recombinant; tags: N-terminal GST; dsDNA, one strand shown
In short: as §1

SPIB = SPIB (Homo sapiens, UniProt Q01892 1-262); conditions: protein: recombinant; tags: N-terminal GST; dsDNA, one strand shown
In short: as §1

ELK3 = target: T6, ELK3 (Homo sapiens, UniProt P41970 1-407); conditions: protein: recombinant; tags: N-terminal GST; dsDNA, one strand shown
T6 sequence: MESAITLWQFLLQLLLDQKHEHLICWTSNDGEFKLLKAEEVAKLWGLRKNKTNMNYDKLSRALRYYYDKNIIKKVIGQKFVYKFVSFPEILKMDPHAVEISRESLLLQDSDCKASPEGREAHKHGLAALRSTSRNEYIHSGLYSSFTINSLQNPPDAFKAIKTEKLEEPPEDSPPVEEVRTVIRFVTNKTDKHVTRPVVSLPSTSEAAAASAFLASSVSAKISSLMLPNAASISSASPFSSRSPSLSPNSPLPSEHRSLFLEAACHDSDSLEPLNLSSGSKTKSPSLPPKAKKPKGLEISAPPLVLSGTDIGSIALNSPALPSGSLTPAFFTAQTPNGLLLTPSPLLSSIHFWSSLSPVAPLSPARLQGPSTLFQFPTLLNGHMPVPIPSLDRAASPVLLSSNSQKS
In short: as §1

FEV = target: T7, FEV (Homo sapiens, UniProt Q99581 1-238); conditions: protein: recombinant; tags: N-terminal GST; dsDNA, one strand shown
T7 sequence: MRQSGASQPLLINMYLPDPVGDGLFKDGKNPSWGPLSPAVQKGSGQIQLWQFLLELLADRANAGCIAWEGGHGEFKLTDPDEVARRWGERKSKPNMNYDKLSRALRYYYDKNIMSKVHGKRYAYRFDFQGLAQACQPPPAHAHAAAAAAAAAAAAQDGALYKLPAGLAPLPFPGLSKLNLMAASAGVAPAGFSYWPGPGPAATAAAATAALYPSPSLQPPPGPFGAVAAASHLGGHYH
In short: as §1

ETV5 = ETV5 (Homo sapiens, UniProt P41161 1-510); conditions: protein: recombinant; tags: N-terminal GST; dsDNA, one strand shown
In short: as §1

HSF1 = HSF1 (Homo sapiens, UniProt Q00613 1-529); conditions: protein: recombinant; tags: N-terminal GST; chain copies: 3; dsDNA, one strand shown
In short: as §1

SPIC = target: T8, SPIC (Homo sapiens, UniProt Q8N5J4 1-248); conditions: protein: recombinant; tags: N-terminal GST; dsDNA, one strand shown
T8 sequence: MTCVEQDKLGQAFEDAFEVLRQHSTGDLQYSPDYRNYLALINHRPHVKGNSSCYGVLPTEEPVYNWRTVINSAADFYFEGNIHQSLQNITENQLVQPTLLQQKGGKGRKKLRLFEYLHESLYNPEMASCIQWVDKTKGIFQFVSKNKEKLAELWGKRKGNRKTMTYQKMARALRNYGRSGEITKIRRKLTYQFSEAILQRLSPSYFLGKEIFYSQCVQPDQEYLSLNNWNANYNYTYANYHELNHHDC
In short: as §1

ELF4 = ELF4 (Homo sapiens, UniProt Q99607 1-663); conditions: protein: recombinant; tags: N-terminal GST; dsDNA, one strand shown
In short: as §1

ELK4 = target: T9, ELK4 (Homo sapiens, UniProt P28324-2 1-405); conditions: protein: recombinant; tags: N-terminal GST; dsDNA, one strand shown
T9 sequence: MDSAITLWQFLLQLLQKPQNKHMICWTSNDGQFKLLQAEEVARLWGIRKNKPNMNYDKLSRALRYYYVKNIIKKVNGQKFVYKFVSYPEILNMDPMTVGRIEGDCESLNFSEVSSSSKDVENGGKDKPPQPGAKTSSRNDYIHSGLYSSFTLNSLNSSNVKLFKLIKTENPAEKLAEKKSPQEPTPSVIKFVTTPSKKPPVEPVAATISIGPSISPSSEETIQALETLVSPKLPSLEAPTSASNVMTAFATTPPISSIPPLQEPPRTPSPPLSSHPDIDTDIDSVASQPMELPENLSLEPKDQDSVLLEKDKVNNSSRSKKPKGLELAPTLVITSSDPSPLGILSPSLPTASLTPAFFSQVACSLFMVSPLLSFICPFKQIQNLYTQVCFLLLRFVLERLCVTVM
In short: as §1

ETV2 = target: T10, ETV2 (Homo sapiens, UniProt O00321 1-342); conditions: protein: recombinant; tags: N-terminal GST; dsDNA, one strand shown
T10 sequence: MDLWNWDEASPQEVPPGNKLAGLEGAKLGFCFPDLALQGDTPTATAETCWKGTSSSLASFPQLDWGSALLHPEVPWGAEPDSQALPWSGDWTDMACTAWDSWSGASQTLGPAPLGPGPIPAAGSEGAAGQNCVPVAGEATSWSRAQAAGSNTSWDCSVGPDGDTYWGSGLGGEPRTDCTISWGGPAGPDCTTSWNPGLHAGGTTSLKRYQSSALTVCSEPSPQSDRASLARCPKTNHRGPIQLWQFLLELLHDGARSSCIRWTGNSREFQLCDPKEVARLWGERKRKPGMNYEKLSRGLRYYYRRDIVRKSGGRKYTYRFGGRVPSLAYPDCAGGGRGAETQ
In short: as §1

ELF3 = target: T11, ELF3 (Homo sapiens, UniProt P78545 1-371); conditions: protein: recombinant; tags: N-terminal GST; dsDNA, one strand shown
T11 sequence: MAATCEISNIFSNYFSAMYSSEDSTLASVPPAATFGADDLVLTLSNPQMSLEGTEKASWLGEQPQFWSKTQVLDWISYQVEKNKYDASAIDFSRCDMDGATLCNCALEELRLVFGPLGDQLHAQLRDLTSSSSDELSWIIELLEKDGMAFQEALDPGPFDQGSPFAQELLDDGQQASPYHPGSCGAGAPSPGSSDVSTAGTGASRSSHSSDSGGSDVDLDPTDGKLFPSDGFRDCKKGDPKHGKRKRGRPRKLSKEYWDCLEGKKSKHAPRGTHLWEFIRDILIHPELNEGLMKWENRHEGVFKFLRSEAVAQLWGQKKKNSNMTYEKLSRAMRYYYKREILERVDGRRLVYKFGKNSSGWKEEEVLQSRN
In short: as §1

CRX = CRX (Homo sapiens, UniProt O43186 1-299); conditions: protein: recombinant; tags: N-terminal GST; dsDNA, one strand shown
In short: as §1

ETV1 = ETV1 (Homo sapiens, UniProt P50549 1-477); conditions: protein: recombinant; tags: N-terminal GST; dsDNA, one strand shown
In short: as §1

Sequence of CRX (O43186 whole entry): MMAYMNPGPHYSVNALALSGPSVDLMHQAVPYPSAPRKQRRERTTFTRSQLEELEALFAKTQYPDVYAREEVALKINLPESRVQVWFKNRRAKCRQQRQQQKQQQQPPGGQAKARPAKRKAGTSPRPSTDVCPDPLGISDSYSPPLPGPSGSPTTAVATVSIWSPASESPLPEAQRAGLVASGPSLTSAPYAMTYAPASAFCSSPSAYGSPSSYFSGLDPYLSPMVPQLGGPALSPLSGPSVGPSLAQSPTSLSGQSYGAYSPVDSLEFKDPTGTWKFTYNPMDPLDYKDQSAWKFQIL
Sequence of ELF4 (Q99607 whole entry): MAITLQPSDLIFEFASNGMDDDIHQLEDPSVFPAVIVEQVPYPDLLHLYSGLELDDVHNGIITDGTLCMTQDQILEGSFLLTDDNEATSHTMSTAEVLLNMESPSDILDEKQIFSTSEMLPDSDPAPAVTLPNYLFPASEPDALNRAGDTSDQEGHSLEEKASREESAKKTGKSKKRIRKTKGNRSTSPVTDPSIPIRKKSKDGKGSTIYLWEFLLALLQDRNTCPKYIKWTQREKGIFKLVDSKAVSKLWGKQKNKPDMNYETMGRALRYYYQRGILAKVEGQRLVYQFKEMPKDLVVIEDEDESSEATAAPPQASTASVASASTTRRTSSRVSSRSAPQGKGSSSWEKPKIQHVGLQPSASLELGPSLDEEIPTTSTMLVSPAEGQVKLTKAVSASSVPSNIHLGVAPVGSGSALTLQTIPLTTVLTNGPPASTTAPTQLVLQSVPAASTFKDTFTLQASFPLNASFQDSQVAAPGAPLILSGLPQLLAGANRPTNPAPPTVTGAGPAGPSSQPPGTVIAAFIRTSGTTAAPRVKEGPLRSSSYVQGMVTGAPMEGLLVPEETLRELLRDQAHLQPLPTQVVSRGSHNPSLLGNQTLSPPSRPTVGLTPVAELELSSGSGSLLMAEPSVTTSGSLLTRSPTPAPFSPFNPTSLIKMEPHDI
Sequence of HSF1 (Q00613 whole entry): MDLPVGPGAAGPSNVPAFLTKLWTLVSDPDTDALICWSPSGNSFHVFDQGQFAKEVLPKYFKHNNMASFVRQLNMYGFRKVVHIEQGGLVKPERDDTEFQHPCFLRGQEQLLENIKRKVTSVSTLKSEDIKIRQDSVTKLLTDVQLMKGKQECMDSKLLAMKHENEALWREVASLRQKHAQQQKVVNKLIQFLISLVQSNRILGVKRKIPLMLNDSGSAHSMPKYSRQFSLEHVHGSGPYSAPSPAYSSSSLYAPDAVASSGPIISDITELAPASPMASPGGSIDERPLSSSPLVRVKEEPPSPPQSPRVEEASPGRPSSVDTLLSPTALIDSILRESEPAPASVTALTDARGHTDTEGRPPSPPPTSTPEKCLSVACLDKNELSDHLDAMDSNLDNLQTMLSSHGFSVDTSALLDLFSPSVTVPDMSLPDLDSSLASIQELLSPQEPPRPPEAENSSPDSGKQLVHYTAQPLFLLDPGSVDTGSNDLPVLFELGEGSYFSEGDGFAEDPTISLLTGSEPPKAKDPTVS
Sequence of ELF1 (P32519 whole entry): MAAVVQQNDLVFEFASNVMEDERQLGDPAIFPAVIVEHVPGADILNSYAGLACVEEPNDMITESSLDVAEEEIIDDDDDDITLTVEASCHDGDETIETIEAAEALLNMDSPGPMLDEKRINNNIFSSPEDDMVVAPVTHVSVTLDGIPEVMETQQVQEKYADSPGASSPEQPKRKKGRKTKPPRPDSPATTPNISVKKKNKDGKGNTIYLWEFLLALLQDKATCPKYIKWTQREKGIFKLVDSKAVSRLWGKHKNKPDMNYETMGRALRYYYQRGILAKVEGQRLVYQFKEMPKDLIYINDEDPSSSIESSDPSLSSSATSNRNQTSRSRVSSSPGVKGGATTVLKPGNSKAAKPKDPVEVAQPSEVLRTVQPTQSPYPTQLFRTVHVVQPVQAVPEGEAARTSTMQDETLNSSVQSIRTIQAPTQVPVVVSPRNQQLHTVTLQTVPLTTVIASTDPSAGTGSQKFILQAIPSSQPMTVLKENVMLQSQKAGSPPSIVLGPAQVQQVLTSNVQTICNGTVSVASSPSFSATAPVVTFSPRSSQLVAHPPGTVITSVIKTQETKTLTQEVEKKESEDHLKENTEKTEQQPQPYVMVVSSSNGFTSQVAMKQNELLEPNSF
Sequence of ETV1 (P50549 whole entry): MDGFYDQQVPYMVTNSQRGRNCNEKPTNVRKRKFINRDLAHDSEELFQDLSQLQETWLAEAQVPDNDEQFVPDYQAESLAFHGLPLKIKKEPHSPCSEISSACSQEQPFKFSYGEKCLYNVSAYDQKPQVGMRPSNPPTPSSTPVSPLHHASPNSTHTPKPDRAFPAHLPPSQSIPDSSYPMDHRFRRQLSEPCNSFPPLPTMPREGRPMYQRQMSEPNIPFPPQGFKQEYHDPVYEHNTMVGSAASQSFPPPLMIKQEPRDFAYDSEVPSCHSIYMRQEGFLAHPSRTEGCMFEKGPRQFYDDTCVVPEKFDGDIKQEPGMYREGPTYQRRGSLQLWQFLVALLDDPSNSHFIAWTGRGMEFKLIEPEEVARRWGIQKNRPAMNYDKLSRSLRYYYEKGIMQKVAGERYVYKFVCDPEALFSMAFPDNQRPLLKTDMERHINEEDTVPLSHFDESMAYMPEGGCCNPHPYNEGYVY
Sequence of ETV5 (P41161 whole entry): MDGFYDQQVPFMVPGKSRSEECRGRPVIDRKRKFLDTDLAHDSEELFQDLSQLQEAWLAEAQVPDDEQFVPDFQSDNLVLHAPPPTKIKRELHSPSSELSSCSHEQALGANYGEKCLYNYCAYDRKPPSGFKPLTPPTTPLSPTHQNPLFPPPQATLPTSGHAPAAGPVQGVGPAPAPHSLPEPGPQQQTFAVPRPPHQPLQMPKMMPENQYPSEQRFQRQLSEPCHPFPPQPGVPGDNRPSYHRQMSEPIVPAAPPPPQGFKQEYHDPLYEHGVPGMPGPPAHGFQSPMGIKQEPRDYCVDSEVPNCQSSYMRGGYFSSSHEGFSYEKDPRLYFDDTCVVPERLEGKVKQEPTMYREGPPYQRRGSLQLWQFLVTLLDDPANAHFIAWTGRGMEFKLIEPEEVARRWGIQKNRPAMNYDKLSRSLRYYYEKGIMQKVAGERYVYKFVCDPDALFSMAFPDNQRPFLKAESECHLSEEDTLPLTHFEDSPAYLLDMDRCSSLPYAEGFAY
Sequence of SPIB (Q01892 whole entry): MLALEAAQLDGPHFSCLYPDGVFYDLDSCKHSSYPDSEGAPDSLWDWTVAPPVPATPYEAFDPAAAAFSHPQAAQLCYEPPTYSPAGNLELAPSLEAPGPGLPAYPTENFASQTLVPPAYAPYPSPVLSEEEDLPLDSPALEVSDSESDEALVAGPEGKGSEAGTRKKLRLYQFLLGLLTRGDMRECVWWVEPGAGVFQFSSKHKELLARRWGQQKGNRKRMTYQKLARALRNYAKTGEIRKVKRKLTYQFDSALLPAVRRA

ATACAT
binding signal (FLI1): 1.31 fold enrichment (6-mer frequency, TF over GST control)
binding signal (ELK1): 1.15 fold enrichment (6-mer frequency, TF over GST control)
binding signal (GABPA): 1.25 fold enrichment (6-mer frequency, TF over GST control)
binding signal (ERG): 1.34 fold enrichment (6-mer frequency, TF over GST control)
binding signal (ELF1): 1.24 fold enrichment (6-mer frequency, TF over GST control)
binding signal (EHF): 1.21 fold enrichment (6-mer frequency, TF over GST control)
binding signal (SPI1): 1.2 fold enrichment (6-mer frequency, TF over GST control)
binding signal (SPIB): 1.26 fold enrichment (6-mer frequency, TF over GST control)
binding signal (ELK3): 1.32 fold enrichment (6-mer frequency, TF over GST control)
binding signal (FEV): 1.29 fold enrichment (6-mer frequency, TF over GST control)
binding signal (ETV5): 1.23 fold enrichment (6-mer frequency, TF over GST control)
binding signal (HSF1): 1.01 fold enrichment (6-mer frequency, TF over GST control)
binding signal (SPIC): 1.15 fold enrichment (6-mer frequency, TF over GST control)
binding signal (ELF4): 1.33 fold enrichment (6-mer frequency, TF over GST control)
binding signal (ELK4): 1.31 fold enrichment (6-mer frequency, TF over GST control)
binding signal (ETV2): 1.33 fold enrichment (6-mer frequency, TF over GST control)
binding signal (ELF3): 1.15 fold enrichment (6-mer frequency, TF over GST control)
binding signal (CRX): 1.06 fold enrichment (6-mer frequency, TF over GST control)
binding signal (ETV1): 1.33 fold enrichment (6-mer frequency, TF over GST control)
